PubChem BioAssay

Experiment: inhibitors of the yeast RAM network, pilot screen, dse1pr::URA3 reporter, 5-FOA selection (AID 869);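 further: 0% = DMSO wells with no growth and 100% = 10 µM 1-NA-PP1 with full growth; RAM network block rescues cells from 5-FOA so hits raise OD615 growth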
Conditions: S. cerevisiae dse1pr::URA3 5-FOA growth, OD615, 2 d; at 10 µM; hits give high values; strain carries analog-sensitive mutant Cbk1 kinase;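 active means inhibition over a set limit, the all-compound mean plus 3 SD, in both replicate runs; inconclusive means over that limit in just one replicate run; inactive means at or under that limit in both runs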

inhibition, inactive:
Brc1ccc(Oc2nnnn2-c2ccccc2)cc1 1.51%, CCC(C)(C(=O)NC1CCCC1)N(C(=O)CNC(C)=O)c1ccc(C)cc1 (stereo not drawn) 2.1%, Cn1c(SCc2ccccc2Cl)nnc1-c1cnccn1 2.44%, O=c1c2ccccc2nc(N2CCN(c3ccccc3)CC2)n1Cc1ccccc1 1.27%, COc1cc(OC)c(NC(=O)CS(=O)(=O)Cc2nc(-c3ccc(C)cc3)oc2C)cc1Cl 1.96%, Clc1ccc(Cc2nnc(-c3cccs3)o2)cc1 0.935%, CCOC(=O)c1ccc(NC(=O)c2cc3ccccc3o2)cc1 1%, C=CCNc1ncnc2c1cnn2-c1ccc(Cl)cc1 4.6%, O=C1C2CCCN2C(c2ccc(F)cc2)N1c1ccc(Cl)cc1 (stereo not drawn) 3.84%, CCOc1ccc(NC(=O)C2CSC(c3ccncc3)=N2)cc1 (stereo not drawn) 0.675%, O=C(NCc1ccc2c(c1)OCO2)c1nnc(Cc2ccc(F)cc2)o1 3.56%, CCCc1nnc(NC(=O)c2ccncc2)s1 1.42%, COC(=O)c1ccc2c(c1)N(Cc1ccccc1F)C(=O)c1ccccc1S2=O (stereo not drawn) 1.02%, CC1CCN(c2nc3c(c(=O)[nH]c(=O)n3C)n2CCCc2ccccc2)CC1 1.45%, CCOc1ccc(-c2nc(CSCC(=O)N3CCN(c4cccc(OC)c4)CC3)c(C)o2)cc1 1.53%, CCOC(=O)c1ccccc1NC1c2ccccc2C(=O)N1c1ccc(C)cn1 (stereo not drawn) 2.52%, COc1ccc(N2CCN(C(=O)CCS(=O)(=O)c3cccc4nsnc34)CC2)cc1 0.895%, Cc1ccc(-c2nn(-c3ccccc3)cc2C2SCC(=O)N2Cc2ccccc2)o1 (stereo not drawn) 0.94%, CCC(Sc1nc2c(cnn2-c2ccccc2)c(=O)[nH]1)C(=O)OC (stereo not drawn) 0.65%, COc1ccc(-c2nc(CS(=O)CC(=O)NCc3ccc4c(c3)OCO4)c(C)o2)cc1 (stereo not drawn) 2.02%, Cc1noc(/C=C/NCc2cccnc2)c1S(=O)(=O)N(C)CC(=O)N1CCc2ccccc21 2.5%, COc1ccccc1N1CCN(C(=O)c2cc3c(-c4ccc(Cl)cc4)nn(C)c3s2)CC1 2.8%, O=C(O)c1ccc(CSc2nnc(COc3ccc(Cl)cc3Cl)o2)cc1 1.22%, N#CCCN1CCN(C(=S)c2ccc(-c3cccc(Cl)c3)o2)CC1 1.51%, Oc1ccccc1C(=S)N1CCCCC1 2.25%, Cc1ccc(-c2nc(CS(=O)CC(=O)NCc3ccc(Cl)cc3)c(C)o2)cc1 (stereo not drawn) 3.42%, Cc1ccc(C)c(C(=O)Nc2c(C(N)=O)oc3ccccc23)c1 0.595%, Clc1ccccc1-c1nnc2sc(-c3ccncc3)nn12 0.635%
